The full list was thinned out, with hits kept by preference.
TTR transcr act: TTR transcription activators in neuroblastoma reporter cells, primary screen, cell-based, luminescence, SH-SY5Y, TTR promoter Gaussia luciferase | 100% = recombinant luciferase protein wells | activation, % at 16.7 µM | 92,000 compounds, 1.3% hits;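 active = activation above the mean of all tested compounds plus 3 SD, cut at about 9.5% in these data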;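 also: cells exposed to compounds for one day before reading; 0% = median of all test compound wells on the plate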
TTR inh HuH7: TTR promoter reporter inhibitors in hepatoma cells, counter-screen for TTR transcription activator project, cell-based, luminescence, HuH7 hepatoma. shares compounds with TTR transcr act. HuH7 TTR promoter-Gaussia luciferase reporter. inhibition, % at 16.7 µM. 1,100 compounds, 4% hits. AID 1117279, 2014;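 active = average inhibition above the solvent-only control wells' mean plus 3 SD, cut at about 15% in these data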;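 also: 0% = cells with DMSO only and 100% = cells with inhibitor control FD; inhibitors lower well luminescence so higher value means more inhibition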
TTR act confirm: TTR transcription activators, retest, confirmation, cell-based, luminescence, SH-SY5Y, triplicate | shares compounds with TTR transcr act | SHSY5Y TTR promoter Gaussia luciferase; 100% = purified Lucia enzyme wells, no cells | activation, % at 16.7 µM | 1,100 tested, under 10 active;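 active = mean activation above a set limit taken from the earlier primary screen, cut at about 11% in these data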;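 also: 0% = DMSO-treated cells and 100% = recombinant Lucia luciferase without cells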
Active calls of the source: *.

SMILES	TTR transcr act	others
Cc1c(-c2ccccc2)cnc2c(C)cccc12	5.2
CCC(CC)C(=O)Nc1nnc(S(=O)(=O)N2c3ccccc3CC2C)s1 (stereo not given)	-0.2
COc1ccc(CNC(=O)CNC(=O)c2ccc(C(C)(C)C)cc2)cc1OC	13.0*	TTR inh HuH7=-18.2;TTR act confirm=-0.2
CCc1c(O)cc(=O)n(-c2ccccc2)c1-c1ccccc1	0.7
Cc1cccc(C)c1-n1nnnc1C1(C)CCC(=O)N1C1CC1 (stereo not given)	-0.2

Compound activity from PubChem BioAssay.
